GPR151 activ = activators of human GPR151, primary screen, cell-based, PathHunter beta-arrestin, luminescence; G-protein coupled receptor 151 (Homo sapiens), Q8TDV0; PathHunter beta-arrestin GPR151 cells; AID 1508602, 2020; activation, % at 11.2 µM; 650,000 compounds, 1% hits; in the data active means activation above about 4.9%
MITF inh = MITF inhibitors, primary screen, biochemical, AlphaScreen, human; Microphthalmia-associated transcription factor (Homo sapiens), O75030; AlphaScreen MITF homodimerization, bead proximity signal; inhibition, % at 2.6 µM; 650,000 compounds, 0.91% hits; AID 1259374, 2018; in the data active means inhibition above about 50%
FBW7 act = FBW7 E3 ligase activators, primary screen, biochemical, AlphaScreen, human; AlphaScreen FBW7–phospho-cyclin E peptide binding, activator screen; normalized activity (activation), % at 26.1 µM; 650,000 compounds, 0.13% hits; in the data active means normalized activity above about 1.9%;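 further: purified mutant Fbw7 with reduced substrate affinity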
Target sequence (Q969H0 whole entry, looked up): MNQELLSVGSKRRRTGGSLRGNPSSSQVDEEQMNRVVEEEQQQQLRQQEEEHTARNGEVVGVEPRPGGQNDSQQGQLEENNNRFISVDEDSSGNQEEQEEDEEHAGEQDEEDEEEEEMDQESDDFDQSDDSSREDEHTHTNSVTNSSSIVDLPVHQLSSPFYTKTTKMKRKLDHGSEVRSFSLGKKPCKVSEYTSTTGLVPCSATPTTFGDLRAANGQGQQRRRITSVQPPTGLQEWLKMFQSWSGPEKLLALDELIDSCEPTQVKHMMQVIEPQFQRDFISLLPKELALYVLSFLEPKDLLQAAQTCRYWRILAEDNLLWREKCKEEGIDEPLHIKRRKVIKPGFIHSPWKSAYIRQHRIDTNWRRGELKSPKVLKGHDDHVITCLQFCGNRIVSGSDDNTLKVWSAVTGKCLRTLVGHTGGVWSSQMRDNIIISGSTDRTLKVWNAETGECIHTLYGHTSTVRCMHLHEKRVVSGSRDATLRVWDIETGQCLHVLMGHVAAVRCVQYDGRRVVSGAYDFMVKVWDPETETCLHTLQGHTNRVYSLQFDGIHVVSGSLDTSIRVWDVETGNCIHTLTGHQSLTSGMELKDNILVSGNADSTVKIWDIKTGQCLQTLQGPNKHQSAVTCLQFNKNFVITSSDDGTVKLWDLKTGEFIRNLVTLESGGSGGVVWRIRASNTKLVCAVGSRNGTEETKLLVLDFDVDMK
TEAD-YAP block = TEAD-YAP interaction inhibition, primary screen, TEAD-YAP interaction inhibitor project, luminescence, HEK-TIYL cells. TEAD-Gal4/YAP UAS-luciferase luminescence. inhibition, % at 9.12 µM. 640,000 compounds, 1.4% hits. AID 1259422, 2018; in the data active means inhibition above about 32%
Of the large screens only hits and unclear results are named; the others gave an inactive call. An excerpt weighted towards active compounds, which were near 3.5% of everything screened.

NC1=NC(=O)/C(=C\c2ccc([N+](=O)[O-])o2)S1	MITF inh 80
FC(F)(F)Oc1cccc(-c2nccc(NCc3cccc(C(F)(F)F)c3)n2)c1	TEAD-YAP block 50
CCOc1ccc(-c2c[n+]3c(n2Cc2ccccc2)SCCC3)cc1	TEAD-YAP block 67
CC(C)(C)N1C(=O)c2ccc(C(=O)Nc3cccc(O)c3)cc2C1=O	TEAD-YAP block 89
CCCN(C(=O)CCl)C1CCS(=O)(=O)C1 (stereo not drawn)	TEAD-YAP block 50.3
COc1cc(CO)ccc1OCC(=O)NC(C)(C)C	none
COc1ccccc1-c1ccc(=O)n(CC(=O)Nc2ccc(C(=O)N3CCCC3)cc2)n1	FBW7 act 4.1
C/C(=N\Nc1nc2ccccc2[nH]1)c1ccccc1O	MITF inh 52
NCC(=O)N1CCC(C(=O)Nc2nc3ccc(-c4ccncc4)cc3s2)CC1	TEAD-YAP block 38
COc1ccc(-c2cnn3c(N4CCCCC4CCO)ccnc23)cc1OC (stereo not drawn)	TEAD-YAP block 38
O=c1c(Cl)c(Cl)cnn1Cc1ccccc1Cl	TEAD-YAP block 33.4
Cn1c(SCC2CCCO2)nnc1-c1ccccc1O (stereo not drawn)	TEAD-YAP block 61
COc1ccccc1NC(=O)CSc1nnc(CNC(=O)c2ccc(C)cc2)n1C	none
O=C(O)c1ccc(-c2cnc3ccc(NCCCO)nn23)cc1	none
Cc1ccc(Nc2nc(-c3c(C)nc4cc(C)ccn34)cs2)c(C)c1	TEAD-YAP block 41.7
CC(=O)Nc1ccc(CN2CCOc3ccc(CN4CCC(O)CC4)cc3C2)s1	none
COc1ccc(Nc2nc3[nH]c(=O)cc(O)c3s2)cc1	none
COc1ccc(NS(=O)(=O)c2ccc(S(=O)(=O)N3CCOCC3)cc2)cc1	none
CCc1ccc(N(CC(=O)NCC2CCCO2)S(=O)(=O)c2ccccc2)cc1 (stereo not drawn)	none
COc1ccc(Cc2nn3c(SCC(=O)Nc4ccccc4)nnc3[nH]c2=O)cc1	none
CCCNC(=O)c1ccc(CNS(=O)(=O)c2ccc(OC)cc2)cc1	none
CCNC(=O)CN(c1cc(C(F)(F)F)ccc1Cl)S(C)(=O)=O	none
COc1ccc(C(=O)Nc2ccccc2C(=O)OCC(=O)c2cccc([N+](=O)[O-])c2)cc1OC	none
CCN(CC)S(=O)(=O)c1cc(C(=O)Nc2ccc(F)cc2)ccc1C	none
COc1cccc(CNC(=O)Nc2ccc(-c3cn[nH]c3)cc2N(C)CCN(C)C)c1	none
Cc1c2cnc3nn(-c4ccccc4)c(=O)c-3cc2c(C)n1-c1ccccc1	TEAD-YAP block 85
O=C1NC(=S)N/C1=C/c1ccc(-c2ccc(Cl)c([N+](=O)[O-])c2)o1	none
CCn1c2ccccc2c2cc(CN3CCN(Cc4cc(OC)ccc4O)CC3)ccc21	MITF inh 62
COC(=O)c1ccc2c(=O)[nH]c(CSc3nnc(-c4cccc(OC)c4)n3C)nc2c1	none
Cc1ccc(NC(=O)CN(C)C(=O)CCl)cc1	TEAD-YAP block 63
COC(=O)c1cc2sccc2n1CC(=O)Cc1ccc(OC)cc1OC	TEAD-YAP block 50
CC(=O)N1CCN(C2CCN(c3ccc(C(=O)NC(C)c4ccccc4)cc3)CC2)CC1 (stereo not drawn)	none
Cc1cccc(-n2cc(-c3cc4ccccc4oc3=O)[nH]c2=S)c1	TEAD-YAP block 81
COc1cccc(C(=O)Nn2c(-c3cccc(OC)c3)nc3ccccc3c2=O)c1	none
O=C(NCCCN1CCCC1=O)C1CC2CCCN2C12C(=O)Nc1ccccc12 (stereo not drawn)	none
Cn1cc(CNc2nncc(-c3ccc4ccccc4c3)n2)cn1	TEAD-YAP block 34
Cc1c(C(=O)N2CCN(c3ccc(F)cc3)CC2)sc2ncnc(N3CCN(c4ccccc4)CC3)c12	none
CN=C(C)c1c(O)c2ccccc2oc1=O	none
Cc1cc(OCCN2CCCCCC2)ccc1[N+](=O)[O-]	none
O=C(NC1CC1)c1ccc(-c2nc(Nc3ccccc3)c3ncn(-c4ccsc4)c3n2)cc1	FBW7 act 25
Cc1cc(/C=C2/C(=N)N3C=CSC3=NC2=O)c(C)n1-c1ccccc1Cl	TEAD-YAP block 92
CC(=O)NC(=S)NNC(=O)c1ccccc1OCc1ccccc1	TEAD-YAP block 63
CCSc1nnc(NC(=O)Cn2cnc3ccccc3c2=O)s1	none
Cc1nc(NCC2CC2)sc1-c1ccn(CCN2CCOCC2)n1	none
CCc1ccc(C(=O)On2c(-c3ccc(C(C)(C)C)cc3)nc3ccccc3c2=O)cc1	TEAD-YAP block 39
O=C(O)CC1S/C(=N/N=C/c2cccc([N+](=O)[O-])c2O)NC1=O (stereo not drawn)	MITF inh 90.8
COc1ccc(C(=O)Nc2cccc(OC(=O)c3ccc(C)c(S(=O)(=O)N4CCOCC4)c3)c2)cc1	TEAD-YAP block 66
COC(=O)c1c(OCCc2ccccc2F)cc(=O)n2c1CCN(Cc1ccco1)CC2	none
COc1ccc(Br)cc1CNC1CCCC1	none
Cc1noc(C)c1C(=O)Nc1sc2c(c1C#N)CCC(C)C2 (stereo not drawn)	none
COc1ccc(CC(=O)N2CC[C@@H](c3ccc(OC)cc3)[C@H](O)C2)cc1	none
Cc1cc(C)c(S(=O)(=O)N2CC(=O)Nc3ccccc32)c(C)c1	TEAD-YAP block 55
COCCNc1nc(-c2cc(OC)c(OC)c(OC)c2)nc2ccccc12	TEAD-YAP block 32
CCCC(=O)NC(c1ccc(C)cc1)c1ccc2cccnc2c1O (stereo not drawn)	TEAD-YAP block 69
Cc1cccc(CN2CCc3nnc(CCNC(=O)C4CCC4)n3CC2)n1	none
C/C(=N\NC(=O)c1cc(C)nc2ccccc12)c1ccco1	TEAD-YAP block 45
CCOC(=O)C(N)CSC1CC(=O)N(c2ccc(OC)cc2)C1=O (stereo not drawn)	none
COc1cccc(OC)c1OCC(O)CN1CCN(c2ccccn2)CC1 (stereo not drawn)	none
O=C(O)CN1C(=O)/C(=C\c2cc(Cl)ccc2O)SC1=S	none
Cn1c(=NC(=O)Cc2ccccc2)sc2cc(Cl)ccc21	none
CCOC(=O)c1ccc2c(c1)C1C=CCC1C(C(=O)O)N2 (stereo not drawn)	MITF inh 76.3
CC(C)N1C/C(=C/c2cccnc2)C(=O)/C(=C/c2cccnc2)C1	TEAD-YAP block 52
CC1=NN(c2cccc(C(=O)O)c2)C(=O)/C1=C\c1ccco1	MITF inh 65
Cc1nc2ccc(S(=O)(=O)CCC(=O)NCc3ccccc3Cl)cc2s1	none
c1ccc(C2CCC(=NNc3nc4ccccc4[nH]3)CC2)cc1 (stereo not drawn)	TEAD-YAP block 33
O=C(NC(Cc1ccccc1)C(=O)O)c1ccc(Cl)c(Cl)c1 (stereo not drawn)	none

High-throughput results (PubChem BioAssay)
